{"source": "the supplement of paper PMC11417369", "note": "± gives the standard deviation of the averaged measurements. In all, about 25,000 sequences were measured (“ln(normalized median fluorescence intensity)”: median about 8.6, highest 2% from about 10 on). The full list was thinned out, with the highest values kept by preference.", "data": [{"system": "PfAP2-EXP AP2 domain (GST-tagged)", "test": "gcPBM binding intensity (ln(normalized median fluorescence intensity)); higher = stronger DNA binding", "procedure,_shortened": "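After 1 h on an Agilent 4 × 180k array of primer-extended double-stranded 36-bp intergenic genomic probes and negative controls, bound GST-tagged P. falciparum DNA-binding domains were detected with Alexa488 anti-GST antibody and scanned at 488 nm. The domains had been expressed in E. coli, and binding took place in 1× PBS with 1% milk, 0.2 mg/ml BSA, 0.5% salmon testes DNA and 0.03% Triton X-100. Binding intensity is the highest Masliner-normalised natural-log median intensity across replicate spots of either probe orientation.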", "values": [{"sequence": "TATATATATTAATTTATTTATTTGTTTATTTATTTA [CACACA_negctrl_site185]", "gcPBM binding intensity (ln)": "8.41 ± 0.18"}, {"sequence": "TTATTTATTTATTGTTGTACACAAAATGATTCTTAA [XGTACX_site6480]", "gcPBM binding intensity (ln)": "8.7 ± 0.2"}, {"sequence": "TTTTTATAAAAATGAACACACACATATATATATATA [CACACA_site9160]", "gcPBM binding intensity (ln)": "10.2 ± 0.4"}, {"sequence": "ATAAAAAAAAGAAAAACACACACATATATATATATA [CACACA_site8243]", "gcPBM binding intensity (ln)": "10.2 ± 0.16"}, {"sequence": "TAAAAAATTAATAAAGTGCATAAATATTACAATATT", "gcPBM binding intensity (ln)": "8.32 ± 0.18"}, {"sequence": "TTTTATAAAGAACACAGACACACAAAGAAAGAACCA [CACACA_site4174]", "gcPBM binding intensity (ln)": "9.02 ± 0.6"}, {"sequence": "ATATATATATATAGTGCACACATATAAAATATATAT [CACACA_site8884]", "gcPBM binding intensity (ln)": "10.29 ± 0.021"}, {"sequence": "TATAGCATAAATATGTGTACATATTTATATGATATT [XGTACX_site6333]", "gcPBM binding intensity (ln)": "8.37 ± 0.28"}, {"sequence": "AAAAAATAAATAAATACACACAAATATATATATATA [CACACA_site2543]", "gcPBM binding intensity (ln)": "10.2 ± 0.071"}, {"sequence": "AATATTTAAGTACTGGTGCGTGTATATAATGATTAA [GTGCAC_site9633]", "gcPBM binding intensity (ln)": "8.665 ± 0.078"}, {"sequence": "TAATATAATATATAGGTGCAATATTAACAAAAATTT", "gcPBM binding intensity (ln)": "8.63 ± 0.085"}, {"sequence": "CATTAAAAAGAAAGTTCACACACATATATATGACGG [CACACA_site8836]", "gcPBM binding intensity (ln)": "8.84 ± 0.57"}, {"sequence": "GTTTATATTTAATTTTTTTGTTTTTTTGTGTAATTC [XGTACX_negctrl_site194]", "gcPBM binding intensity (ln)": "8.53 ± 0.47"}, {"sequence": "ATATATTTTAATTGTTGTACATATTAAATAAATAGG [XGTACX_site2311]", "gcPBM binding intensity (ln)": "8.47 ± 0.49"}, {"sequence": "TATTTTACTTTAAAAATGGAAAAAAAAAAGAATATT [CACACA_negctrl_site1360]", "gcPBM binding intensity (ln)": "8.38 ± 0.47"}, {"sequence": "AGTATATAAAATACTGTATCGATGGGGGAGGGCGCA [CACACA_negctrl_site1612]", "gcPBM binding intensity (ln)": "9.97 ± 0.23"}, {"sequence": "GTTTTTATCATATCATGTACGTATTTTATTTTTTTT [XGTACX_site8643]", "gcPBM binding intensity (ln)": "9.03 ± 0.32"}, {"sequence": "TTTTGATATATGAATATTAAGTTATATAATATTTTA [TGCATGCA_negctrl_site39]", "gcPBM binding intensity (ln)": "7.92 ± 0.28"}, {"sequence": "ATATATATTATATATTGTACATATTATATTCATTAT [XGTACX_site1766]", "gcPBM binding intensity (ln)": "8.57 ± 0.3"}, {"sequence": "AATATATATTTGTGTACACATTATATATATATATAT [CACACA_site6103]", "gcPBM binding intensity (ln)": "10 ± 0.35"}, {"sequence": "TATTATAATTAATATACACACGCTTATATATATATA [CACACA_site75]", "gcPBM binding intensity (ln)": "9.93 ± 0.3"}, {"sequence": "ATCTTTTCATATTGCTGTACAAATTATTTTCATTCG [XGTACX_site492]", "gcPBM binding intensity (ln)": "9.05 ± 0.45"}, {"sequence": "AATGACAACCTTGTCACACATATATATATATATATA [CACACA_site5977]", "gcPBM binding intensity (ln)": "10.2 ± 0.4"}, {"sequence": "AATATTATAAATGTCACACATATATTCAAATATATA [CACACA_site4736]", "gcPBM binding intensity (ln)": "8.29 ± 0.38"}, {"sequence": "AAAAAAAAAAAAATGTAATTTTTTAATTATTTATAT [GTGCAC_negctrl_site436]", "gcPBM binding intensity (ln)": "7.96 ± 0.43"}, {"sequence": "ATGAATATATATATTTGTACATATGTATATATATAT [XGTACX_site7527]", "gcPBM binding intensity (ln)": "9.71 ± 0.15"}, {"sequence": "AATTAAATTATAAGCACACACATATATATATATATA [CACACA_site3351]", "gcPBM binding intensity (ln)": "10.2 ± 0.32"}, {"sequence": "AAAAAAAAAAAAAATACACACATATATAAATAAATA [CACACA_site6459]", "gcPBM binding intensity (ln)": "8.31 ± 0.45"}, {"sequence": "AAAAAAAAAAAAGAAACACACACATATATATATATA [CACACA_site8525]", "gcPBM binding intensity (ln)": "10.1 ± 0.31"}, {"sequence": "ATATTAATTCGTTTTGTACACACATAATGAATAATT [CACACA_site8701]", "gcPBM binding intensity (ln)": "8.43 ± 0.24"}, {"sequence": "AAGATATGAGGGAATACACACATATATATATATATA [CACACA_site1581]", "gcPBM binding intensity (ln)": "10.2 ± 0.43"}, {"sequence": "TATGCATATACACAAGCACACATATATATATATATA [CACACA_site8266]", "gcPBM binding intensity (ln)": "10.1 ± 0.32"}, {"sequence": "TATATATATATATATATAATACGAATTTGTAGTACA [TGCATGCA_negctrl_site224]", "gcPBM binding intensity (ln)": "10.2 ± 0.16"}, {"sequence": "TCAACAAAATTGAAGGAACACACATACATATATATA [CACACA_site7940]", "gcPBM binding intensity (ln)": "8.87 ± 0.23"}, {"sequence": "AAAATGTACTTTTTCTAAAGAGTAATGATGCTTGAT [CACACA_negctrl_site1124]", "gcPBM binding intensity (ln)": "8.52 ± 0.45"}, {"sequence": "AAAATAAAAAGAAAAAATAAAAAGAAAAAATAAAAA [CACACA_negctrl_site120]", "gcPBM binding intensity (ln)": "8.33 ± 0.44"}, {"sequence": "ATATATATATAATTATATAAAATATATCATATGTTA [XGTACX_negctrl_site47]", "gcPBM binding intensity (ln)": "9.37 ± 0.14"}, {"sequence": "ATTTTTTTCTTAGGAGTGCACTTATATTTATTTTAT", "gcPBM binding intensity (ln)": "9.12 ± 0.11"}, {"sequence": "TATTTAAAACTATACACATGCATTATATAAAGATAT [TGCATGCA_site702]", "gcPBM binding intensity (ln)": "8.79 ± 0.4"}, {"sequence": "AATAAATGGAATGTCACACATATATATATATATATA [CACACA_site4869]", "gcPBM binding intensity (ln)": "10.2 ± 0.37"}, {"sequence": "ATATATATATATATATGTACATATACACATGTGTGC [XGTACX_site168]", "gcPBM binding intensity (ln)": "10.1 ± 0.33"}, {"sequence": "ATATATATATATAATAGTACATATATTTTGAAAGAT [XGTACX_site5800]", "gcPBM binding intensity (ln)": "9.75 ± 0.27"}, {"sequence": "TATATATATATATATGCATGCCATATGATATATATA [TGCATGCA_site109]", "gcPBM binding intensity (ln)": "10.3 ± 0.27"}, {"sequence": "AAAAAAAAAAAAAATACACACATATAAATATAAATA [CACACA_site6189]", "gcPBM binding intensity (ln)": "8.3 ± 0.49"}, {"sequence": "CATACATATATTATTGCACACATATAAAATACCCCC [CACACA_site9292]", "gcPBM binding intensity (ln)": "10.2 ± 0.33"}, {"sequence": "AAACAAAAAAAATAAGCACACATATATATATATATA [CACACA_site8173]", "gcPBM binding intensity (ln)": "10.1 ± 0.26"}, {"sequence": "TTTTTTAAATGTATTAAAATTATATATATATATATA [GTGCAC_negctrl_site570]", "gcPBM binding intensity (ln)": "10.2 ± 0.25"}, {"sequence": "TACTTTATATAAAGATCAAAAAATAAATAATTATAA [TGCATGCA_negctrl_site446]", "gcPBM binding intensity (ln)": "8.45 ± 0.21"}, {"sequence": "ATTTTTGAACGGTACAGTACAGAATTTAATTAACCC [XGTACX_site47]", "gcPBM binding intensity (ln)": "9.13 ± 0.54"}, {"sequence": "TAATTGTAGACATGCACACACAAATATTATATATGT [CACACA_site845]", "gcPBM binding intensity (ln)": "8.72 ± 0.45"}, {"sequence": "TCCTTATAAAAATACACACAAACTTTAATTAAAACA [CACACA_site3730]", "gcPBM binding intensity (ln)": "8.45 ± 0.58"}, {"sequence": "TATAGAAAATTTATATGTACATATATATATATATAT [XGTACX_site4451]", "gcPBM binding intensity (ln)": "10.1 ± 0.44"}, {"sequence": "TATATTTACTTATGAAGTACATATATATATATATAT [XGTACX_site5069]", "gcPBM binding intensity (ln)": "10.3 ± 0.21"}, {"sequence": "ATATATATATATATATGTACATATTTTATTTAATTT [XGTACX_site1807]", "gcPBM binding intensity (ln)": "10.2 ± 0.28"}, {"sequence": "ATTTTAAATTAAATTACACACTACGAATAATATATT [CACACA_site4016]", "gcPBM binding intensity (ln)": "8.43 ± 0.42"}, {"sequence": "TAATATTATATTATATGTACATAACAAATTATATTT [XGTACX_site4296]", "gcPBM binding intensity (ln)": "8.6 ± 0.21"}, {"sequence": "TAATTAAGAATATATAGTACATAGTTGAAAAACTTT [XGTACX_site6359]", "gcPBM binding intensity (ln)": "8.41 ± 0.33"}, {"sequence": "GAACGCCATTCACATAAAGGGATACATAAATAAATA [XGTACX_negctrl_site330]", "gcPBM binding intensity (ln)": "8.4 ± 0.42"}]}]}
